Source: PubChem (several laboratories)
TMEM16A inh – TMEM16A chloride channel inhibitors, primary screen, cell-based, HTS. Anoctamin-1 (Mus musculus), Q8BHY3. HEK293 TMEM16A/YFP iodide influx fluorescence, ionomycin. normalized B-score (activity score, 25-100; higher = stronger inhibition) at 10 µM. 310,000 compounds, 1.2% hits. AID 588511, 2011;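 active = ratio plate-corrected score three or more library SD toward inhibition, starting fluorescence score within five deviations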;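 note: score derived from kinetic fluorescence span divided by baseline fluorescence per well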
m5-HT2A agonist – mouse Htr2a agonists via beta-arrestin recruitment, primary screen, cell-based, luminescence | 5-hydroxytryptamine receptor 2A (Mus musculus), P35363 | CHO-K1 mHTR2A beta-arrestin complementation; percent of 30 µM serotonin response | activation, % at 7.6 µM | 360,000 compounds, 0.66% hits | AID 624169, 2012;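 active = activation above a run cutoff, the mean activation of all tested compounds plus 3 SD, cut at about 14% in these data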;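 note: 0% = plate median of compound wells and 100% = 30 µM serotonin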
TLR9-MyD88 inh – inhibitors of TLR9-MyD88 association in cells, primary screen, cell-based, CHO, BLA complementation, fluorescence. Toll-like receptor 9 (Homo sapiens) + Myeloid differentiation primary response protein …. CCF4 FRET ratio. inhibition, % at 4.98 µM. 340,000 compounds, 0.21% hits. AID 504734, 2011;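 active = inhibition above the mean over all tested compounds plus 3 SD, cut at about 21% in these data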;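 note: 0% = DMSO only wells and 100% = clavulanate BLA inhibitor control wells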
NOD2-RIPK2 inh – NOD2-RIPK2 binding disruptors in cells, primary screen, fluorescence, CHO cells, BLA complementation | 360,000 compounds, 0.38% hits | AID 624267, 2012 | inhibition, % at 4.98 µM | CCF4 ratio | Receptor-interacting serine/threonine-protein kinase 2 (Homo sapiens), O43353; in the data active = inhibition above about 21%;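 note: 0% = vehicle only and 100% = reference blocker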
TMEM16A act – TMEM16A chloride channel activators or potentiators, primary screen, cell-based, HTS. HEK293 TMEM16A/YFP-H148Q/I152L, iodide quench fluorescence; stronger effect = lower value. B-score at 10 µM. 340,000 compounds, 0.3% hits. AID 623877, 2012;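 active = fluorescence-ratio B-score plate-corrected deviation score at least 3 library SD below zero, with starting fluorescence score within 5 deviations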;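 note: channel opened by trigger with iodide after compound preincubation; score built on the fluorescence ratio of max minus min over baseline; more negative score means more quench and so TMEM16A activation or potentiation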
TLR4-MyD88 BLA – inhibitors of TLR4-MyD88 association in cells, primary screen, cell-based, HeLa CL3-4, BLA complementation, FRET ratio | Toll-like receptor 4 (Homo sapiens) + Myeloid differentiation primary response protein … | HeLa CL3-4 TLR4/MyD88 BLA complementation | inhibition, % at 8.4 µM | 200,000 compounds, 0.18% hits; in the data active = inhibition above about 25%;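 note: 0% = vehicle and 100% = reference inhibitor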
TLR4-MyD88 conf – TLR4-MyD88 association inhibitors, retest, confirmation, cell-based, HeLa CL3-4, BLA complementation, FRET ratio | shares compounds with TLR4-MyD88 BLA | CCF4 FRET ratio | inhibition, % at 8.4 µM | 350 compounds, 50% hits;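 active = mean inhibition across three repeat runs above about 25% carried over from the earlier screen, limit read from the data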;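 note: plate controls were DMSO only for no effect and clavulanic acid blocking BLA at full dose for full effect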
BLA inhibitor ct – beta-lactamase inhibition flagged in TLR4-MyD88 counter-screen. shares compounds with TLR4-MyD88 BLA. HeLa BLA reporter, CCF4 FRET ratio. 350 compounds, 63% hits. AID 1237. inhibition, % at 8.4 µM;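 active = mean inhibition over three repeats above about 26% taken from the earlier screen, limit read from the data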;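 note: HeLa cells stably expressing beta-lactamase reporter as counterscreen for TLR4-MyD88 inhibitors; 0% = DMSO and 100% = clavulanic acid full inhibition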
TLR9-MyD88 conf – TLR9-MyD88 association inhibitors, retest, confirmation, cell-based, CHO, BLA complementation, fluorescence, triplicate. shares compounds with TLR9-MyD88 inh. inhibition, % at 4.98 µM. 680 compounds, 51% hits. CCF4 FRET ratio. AID 540250, 2011;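 active = mean inhibition across three repeats above about 21% taken from the earlier screen, limit read from the data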;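 note: blue over green emission ratio reports constitutive TLR9 MyD88 association via BLA complementation; 0% = DMSO vehicle wells and 100% = clavulanate BLA inhibitor wells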
Target sequence (Q9NR96 whole entry, looked up): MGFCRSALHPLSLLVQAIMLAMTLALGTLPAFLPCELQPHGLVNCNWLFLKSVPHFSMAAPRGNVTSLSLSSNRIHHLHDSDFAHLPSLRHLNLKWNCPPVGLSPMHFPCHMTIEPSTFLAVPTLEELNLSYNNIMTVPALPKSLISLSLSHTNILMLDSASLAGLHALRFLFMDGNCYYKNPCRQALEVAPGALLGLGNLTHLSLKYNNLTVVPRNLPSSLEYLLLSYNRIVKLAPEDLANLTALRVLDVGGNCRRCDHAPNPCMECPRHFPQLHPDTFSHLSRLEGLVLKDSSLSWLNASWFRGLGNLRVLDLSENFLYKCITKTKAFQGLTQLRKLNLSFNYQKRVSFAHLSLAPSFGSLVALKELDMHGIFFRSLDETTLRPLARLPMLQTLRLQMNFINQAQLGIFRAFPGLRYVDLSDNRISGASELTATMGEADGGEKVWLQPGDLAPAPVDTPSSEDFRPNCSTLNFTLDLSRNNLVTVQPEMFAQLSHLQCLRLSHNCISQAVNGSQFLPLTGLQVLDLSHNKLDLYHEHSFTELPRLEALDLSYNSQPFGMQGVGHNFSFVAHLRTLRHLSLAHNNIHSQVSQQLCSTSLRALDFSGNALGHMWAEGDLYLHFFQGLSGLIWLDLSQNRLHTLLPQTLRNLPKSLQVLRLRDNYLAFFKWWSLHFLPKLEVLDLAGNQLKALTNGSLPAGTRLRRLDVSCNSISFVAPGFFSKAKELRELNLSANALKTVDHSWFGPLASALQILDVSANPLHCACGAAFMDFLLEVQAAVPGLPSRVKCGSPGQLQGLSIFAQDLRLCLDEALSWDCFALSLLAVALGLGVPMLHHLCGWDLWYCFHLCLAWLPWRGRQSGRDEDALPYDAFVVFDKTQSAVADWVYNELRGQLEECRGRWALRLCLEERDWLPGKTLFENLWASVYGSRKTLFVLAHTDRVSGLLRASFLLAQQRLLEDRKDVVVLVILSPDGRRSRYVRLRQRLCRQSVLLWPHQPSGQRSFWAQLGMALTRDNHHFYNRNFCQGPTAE
BLA counter-1 – beta-lactamase reporter inhibitors in CHO cells, artefact control for TLR9-MyD88 binding inhibitor project, cell-based, fluorescence; shares compounds with TLR9-MyD88 inh; CHO-BLA cells, CCF4 FRET ratio, BLA reporter; inhibition, % at 4.98 µM; 680 compounds, 7% hits; AID 540251, 2011;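 active = mean inhibition above a 50% cutoff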;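 note: counterscreen of TLR9-MyD88 hits on CMV-driven BLA in CHO-K1 cells; 0% = DMSO alone and 100% = clavulanate blocking BLA; higher means less blue over green ratio so more BLA blockade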
TLR9 CHO cytotox – CHO cell viability loss – luminescence, single concentration, cytotoxicity control for TLR9-MyD88 binding inhibitor project | 680 compounds, 39% hits | AID 588336, 2011 | shares compounds with TLR9-MyD88 inh | inhibition, % at 4.98 µM | TLR9-MyD88 CHO cells cytotoxicity; in the data active = inhibition above about 11%
TMEM16A reconf – TMEM16A chloride channel inhibitors, confirmation, cell-based, re-confirmation. HEK293 TMEM16A/YFP-H148Q, iodide quench fluorescence; ionomycin added to raise cell calcium. shares compounds with TMEM16A inh. inhibition, % at 10 µM. AID 652189, 2013. 2,300 compounds, 39% hits;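 active = mean duplicate percent inhibition, scaled so buffer wells are 0 and the reference blocker 100, over three buffer SD above buffer mean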
TMEM16A Ca cntr – calcium mobilization in TMEM16A/YFP HEK293 cells, confirmation, counter-screen for TMEM16A inhibitor project. Fluo4 calcium mobilization. shares compounds with TMEM16A inh. 2,300 compounds, 2% hits. AID 652231, 2013. calcium response (% of ionomycin), % at 10 µM;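 active = duplicate-averaged calcium signal over 20% of the ionomycin maximum, relative to buffer baseline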;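 note: each well's signal is peak minus trough fluorescence divided by its pre-addition baseline; 0% = buffer wells and 100% = ionomycin wells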
Parental YFP cnt – iodide YFP quench changes in parental YFP-HEK293, counter-screen for TMEM16A inhibitor project, cell-based | shares compounds with TMEM16A inh | ionomycin | YFP ratio F(max-min)/F0 at 10 µM | 2,300 tested, under 10 active;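 active = yellow fluorescent protein signal ratio exceeding the buffer control mean by over 5 SD of those controls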;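 note: ratio is mean of duplicate wells from kinetic YFP trace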
ClC-1 inh – ClC-1 chloride channel inhibition, selectivity assay for TMEM16A inhibitor project, cell-based, voltage-dependent ClC-1; shares compounds with TMEM16A inh; CHO ClC-1-YFP, iodide influx fluorescence quench; iodide control reads 0, buffer control 100; ratio percent, % at 10 µM; 2,300 tested, under 10 active; AID 652236, 2013;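 active = duplicate-mean ratio percent above the mean of iodide-only control wells, which defines zero, plus 5 of their SD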;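 note: higher percent means stronger block of ClC-1 iodide influx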
NOD2 RIPK2 conf – NOD2-RIPK2 binding disruptors, retest, confirmation, fluorescence, CHO cells, BLA complementation, triplicate; shares compounds with NOD2-RIPK2 inh; CCF4 FRET; inhibition, % at 4.98 µM; 1,200 compounds, 70% hits; AID 624370, 2012;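 active = mean inhibition across replicates above a set limit taken from the earlier primary screen, cut at about 21% in these data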;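 note: 0% = DMSO-only wells and the high end = clavulanate BLA-blocked wells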
BLA counter-2 – counter-screen for NOD2-RIPK2 interaction inhibitors: BLA reporter | inhibition, % at 4.98 µM | shares compounds with NOD2-RIPK2 inh | AID 624371 | CHO BLA reporter, CCF4 FRET ratio, counterscreen | 1,200 compounds, 57% hits;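 active = mean inhibition above the low-control mean inhibition plus three low-control SD, cut at about 11% in these data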;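 note: 0% = DMSO only wells and 100% = clavulanate high control wells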
* marks the source's active call; other numbers are inactive results; i = inactive; · = no result shown. This is a sample that favours compounds with a hit; in the whole collection about 2.4% have one here.

SMILES | TMEM16A inh | m5-HT2A agonist | TLR9-MyD88 inh | NOD2-RIPK2 inh | TMEM16A act | TLR4-MyD88 BLA | TLR4-MyD88 conf | BLA inhibitor ct | TLR9-MyD88 conf | BLA counter-1 | TLR9 CHO cytotox | NOD2 RIPK2 conf | BLA counter-2 | others
CC(C)CNC(=O)COC(=O)c1c2c(nc3ccccc13)/C(=C/c1cccs1)CC2 | i | 1.5 | 32.4* | 37.7* | i | 45.1* | 43.0* | 70.8* | 40.9* | 48.5 | 9.2 | 64.8* | 73.3*
CC1(C)CC(=O)C2=C(C1)OC1=C(C(=O)CC(C)(C)C1)C2c1ccc(O)cc1O | i | 0.4 | 14.7 | 66.8* | i | 33.5* | 24.4 | -7.5 | · | · | · | 78.6* | -1.6 | TMEM16A reconf=i;TMEM16A Ca cntr=i;Parental YFP cnt=-0.582;ClC-1 inh=-4.5
CS(=O)(=O)Nc1nc2n(n1)C(c1ccccc1)C=C(c1ccc(Br)cc1)N2 (configuration not stated) | i | 0.7 | 36.6* | 46.9* | i | 17.0 | · | · | 7.7 | 8.8 | 2.1 | · | ·
O=C(COC(=O)c1ccc(S(=O)(=O)N2CCOCC2)cc1)NCc1ccco1 | · | 5.1 | 3.8 | -10.3 | · | · | · | · | · | · | · | · | ·
Cc1nn(-c2ccccc2)c(Cl)c1C(=O)NC1CCCCC1 | i | -0.6 | 4.0 | 2.1 | i | -3.1 | · | · | · | · | · | · | ·
O=C(Nc1cccc(Cl)c1)c1cccc(Oc2ccc([N+](=O)[O-])cc2Cl)c1 | i | 4.2 | 0.1 | -1.5 | i | -15.3 | · | · | · | · | · | · | ·
CCOc1ccc(/C=C/[N+](=O)[O-])c2ccccc12 | i | -5.3 | 14.1 | 57.8* | i | 27.2* | 22.3 | -23.9 | · | · | · | 91.4* | 6.5
OC(COCC(F)(F)C(F)(F)C(F)(F)C(F)F)Cn1c2ccc(Cl)cc2c2cc(Cl)ccc21 (configuration not stated) | i | -1.4 | 4.9 | -1.8 | i | -1.6 | · | · | · | · | · | · | ·
CC/C(=N\Nc1ccc([N+](=O)[O-])cc1)c1ccccc1 | i | -3.8 | 22.5* | 26.8* | i | 30.8* | 17.9 | 34.7* | 12.5 | 14.6 | 0.8 | 37.8* | 39.7*
CCOc1ccc(CCN2C(=O)C3C4CCC(O4)C3C2=O)cc1OCC (configuration not stated) | · | 2.9 | -1.4 | -9.0 | i | · | · | · | · | · | · | · | ·
COc1ccccc1-c1cccc([C@@H]2C[C@H]3[C@H](CON3C)CN2C(=O)CCc2ccccc2)c1 | · | -1.7 | -0.6 | 6.4 | · | · | · | · | · | · | · | · | ·
Cc1ccc(C(C(=O)NC2CCCC2)N(Cc2ccc(F)cc2)C(=O)c2snc(C(N)=O)c2N)o1 (configuration not stated) | i | -2.4 | -2.0 | 7.2 | i | · | · | · | · | · | · | · | ·
O=[N+]([O-])c1ccc(-c2nc(-c3cccs3)c(-c3cccs3)[nH]2)cc1 | i | -7.5 | 30.5* | 32.9* | i | 28.0* | 23.2 | 48.8* | 17.4 | 20.0 | 3.6 | 36.0* | 37.2* | TMEM16A reconf=20.5%*;TMEM16A Ca cntr=i;Parental YFP cnt=-1.02;ClC-1 inh=3.0
O=C(c1ccccc1)N1CCC(O)(c2cccnc2)CC1 | i | -2.0 | -6.5 | -9.2 | i | 5.1 | · | · | · | · | · | · | ·
CN(C)CCCN1C(=O)c2cccc3c([N+](=O)[O-])ccc(c23)C1=O | i | 6.6 | 70.1* | 82.3* | i | 86.2* | 86.0* | 109.4* | 55.1* | 72.4* | 94.7* | 89.6* | 76.7*
CC(C)(C)c1ccc(C(=O)Nc2cccc3c(=O)[nH][nH]c(=O)c23)cc1 | i | 2.6 | 35.0* | 50.0* | i | 28.7* | 28.0* | 50.7* | 17.6 | 21.6 | 2.7 | 42.0* | 48.1*
O=C(CCN1C(=O)CSC1=O)Nc1ccccc1 | i | 1.7 | -5.8 | -1.6 | i | 0.8 | · | · | · | · | · | · | ·
CCC(=O)OCCNc1cc(Sc2nc3ccccc3[nH]2)c2nonc2c1[N+](=O)[O-] | i | -1.7 | 56.3* | 80.5* | i | 28.8* | 19.7 | -10.0 | · | · | · | 92.8* | 47.9*
CN(C)C1=NCCN1CCCCc1ccccc1 | i | -3.0 | -9.0 | -10.6 | i | · | · | · | · | · | · | · | ·
Cc1c(Nc2cc(N3CCOCC3)c3nonc3c2[N+](=O)[O-])c(=O)n(-c2ccccc2)n1C | i | · | · | · | · | -4.0 | · | · | · | · | · | · | ·
O=[N+]([O-])c1ccc(N/N=C\c2cccn2-c2ccccc2)nc1 | i | -8.6 | 33.7* | 46.1* | i | 41.3* | 39.7* | 61.5* | -14.2 | 28.7 | 8.8 | 52.3* | 54.1*
